The whole screen tested about 2,400 compounds, of which about 750 (31%) were called active. The list shows a part of the results. Values without a mark were called inactive.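 The calls were made as follows: active = median signal gain over dofetilide-blocked control wells reaching their mean plus 3 SD, so readout 1 at least 0; inactive = the rest.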

The target of the test is Voltage-gated inwardly rectifying potassium channel KCNH2 (Homo sapiens) (UniProt Q12809). The test is described as follows: modulators restoring hERG flux under dofetilide – cell-based, thallium flux, duplicate retest, dofetilide IC70, confirmation (AID 1835). The note with it: hERG cell line, FluxOR thallium flux, dofetilide-blocked; at 10 µM; stronger effect = higher value.
Sequence of Voltage-gated inwardly rectifying potassium channel KCNH2 (Homo sapiens) (Q12809 whole entry, looked up): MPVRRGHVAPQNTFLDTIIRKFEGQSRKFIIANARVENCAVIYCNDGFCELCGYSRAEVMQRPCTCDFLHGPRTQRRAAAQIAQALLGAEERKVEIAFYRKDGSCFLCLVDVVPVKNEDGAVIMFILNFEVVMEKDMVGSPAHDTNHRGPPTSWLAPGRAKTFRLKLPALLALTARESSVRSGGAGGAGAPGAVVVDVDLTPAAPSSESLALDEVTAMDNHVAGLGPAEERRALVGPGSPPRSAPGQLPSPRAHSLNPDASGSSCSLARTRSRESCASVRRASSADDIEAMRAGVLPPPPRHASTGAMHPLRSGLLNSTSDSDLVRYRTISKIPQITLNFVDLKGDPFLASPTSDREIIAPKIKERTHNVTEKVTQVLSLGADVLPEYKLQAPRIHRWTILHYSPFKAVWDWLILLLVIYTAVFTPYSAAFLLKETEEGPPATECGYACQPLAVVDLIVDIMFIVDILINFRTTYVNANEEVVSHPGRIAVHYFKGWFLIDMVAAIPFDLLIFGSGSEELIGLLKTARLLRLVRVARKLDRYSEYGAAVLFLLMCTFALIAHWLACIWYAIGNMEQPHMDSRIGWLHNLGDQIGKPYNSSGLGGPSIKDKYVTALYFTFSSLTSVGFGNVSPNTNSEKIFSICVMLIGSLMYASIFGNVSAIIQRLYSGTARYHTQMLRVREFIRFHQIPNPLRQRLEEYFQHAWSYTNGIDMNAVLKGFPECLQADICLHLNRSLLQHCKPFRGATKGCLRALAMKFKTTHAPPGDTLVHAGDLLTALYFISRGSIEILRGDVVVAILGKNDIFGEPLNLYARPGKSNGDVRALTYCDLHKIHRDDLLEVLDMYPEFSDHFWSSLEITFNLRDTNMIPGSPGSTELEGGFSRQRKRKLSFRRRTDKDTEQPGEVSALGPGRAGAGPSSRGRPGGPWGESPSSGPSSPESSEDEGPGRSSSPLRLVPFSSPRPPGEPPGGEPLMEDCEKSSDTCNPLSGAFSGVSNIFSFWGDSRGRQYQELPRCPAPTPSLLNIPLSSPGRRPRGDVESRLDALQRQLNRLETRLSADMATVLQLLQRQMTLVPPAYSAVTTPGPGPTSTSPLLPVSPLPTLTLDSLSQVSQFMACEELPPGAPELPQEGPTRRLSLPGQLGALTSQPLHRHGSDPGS
For the molecule `Cc1cc(=O)oc2cc(OC(C(=O)O)c3ccccc3)ccc12` (stereo not drawn), the activity increase over dofetilide control, less the hit threshold was -19%.
Consider `Cc1cc([N+](=O)[O-])c(C)cc1-c1ccc(/C=N/NC(=O)Cn2nnnc2N)o1`, for which the activity increase over dofetilide control, less the hit threshold is 0% (active).
Turning to `C=CCn1c(O)c(N=NC(=S)Nc2ccc(OC)c(Cl)c2)c2ccccc21`, the activity increase over dofetilide control, less the hit threshold is 7% (active).
On to `COc1cc(C(=S)N2CCOCC2)ccc1OC(=O)c1ccc([N+](=O)[O-])cc1[N+](=O)[O-]`, for which the activity increase over dofetilide control, less the hit threshold is -22%.
For the molecule `Cc1ccc(NN=Nc2nc3c([nH]2)c(=O)n(C)c(=O)n3C)cc1`, the activity increase over dofetilide control, less the hit threshold is -6%.
With `O=C(N/N=C/c1cccs1)C(=O)Nc1cccc(Cl)c1`, the activity increase over dofetilide control, less the hit threshold is -6%.
The figure for `O=c1cc(-c2ccccc2)nc2c(-c3ccccc3)c(C(F)(F)F)[nH]n12` is 56% (active).
`Nc1cccc2c1C(=O)N(CC(=O)NC13CC4CC(CC(C4)C1)C3)C2=O`: the activity increase over dofetilide control, less the hit threshold was -9%.
To `C=CCn1c(=S)[nH]c2sc3c(c2c1=O)CCC3` belongs 27% (active).
As for `Cn1c(/N=C/c2c(O)ccc3ccccc23)nc2ccccc21`, the activity increase over dofetilide control, less the hit threshold is -32%.
As to `Cc1cc(C)c2nc(NC(=O)C3CCCO3)sc2c1` (stereo not drawn), the activity increase over dofetilide control, less the hit threshold is -8%.
On to `CCCCN1C(=O)/C(=C2/Sc3ccc(Cl)cc3N2CC)SC1=S`, for which the activity increase over dofetilide control, less the hit threshold is 42% (active).
Regarding `Cc1ccc(Cn2nnc3c(=O)n(CC(=O)N4CCCc5ccccc54)cnc32)cc1`, the activity increase over dofetilide control, less the hit threshold is 2% (active).
On to `CC1CCN(C(=S)NC(=O)c2cccc([N+](=O)[O-])c2)CC1`, for which the activity increase over dofetilide control, less the hit threshold is 15% (active).
As to `CCC(C)(C(=O)NC1CCCC1)N(Cc1ccco1)C(=O)c1ccccn1` (stereo not drawn), the activity increase over dofetilide control, less the hit threshold was -13%.
For the molecule `O=C1CC(c2ccco2)CC2=C1C1c3ccccc3C(=O)N1c1ccccc1N2` (stereo not drawn), the activity increase over dofetilide control, less the hit threshold is -3%.
Turning to `O=C(/C=C/c1ccccc1Cl)c1ccccc(=O)c1O`, the activity increase over dofetilide control, less the hit threshold was 13% (active).
In the case of `CCOc1ccc(C(=O)N/N=C/c2cc([N+](=O)[O-])cs2)cc1`, the activity increase over dofetilide control, less the hit threshold is 0%.
For the molecule `Cc1cc(=O)[nH]c(SCC(=O)Nc2ccccc2C#N)c1C#N`, the activity increase over dofetilide control, less the hit threshold is -4%.
Consider `O=C(Nc1nnc(SCC(=O)N2CCCCC2)s1)C1CCCCC1`, for which the activity increase over dofetilide control, less the hit threshold is -18%.
For the molecule `CC(C)(C)NC(=O)C(=O)NNC(=O)c1ccc(C(C)(C)C)cc1`, the activity increase over dofetilide control, less the hit threshold is 38% (active).
Take `COc1ccc(OC)c(NC(=O)C(=S)NC2CCCCC2)c1`: the activity increase over dofetilide control, less the hit threshold was -2%.
For `Cc1cc(C(=O)NNC(=O)c2cccs2)nn1C(C)(C)C`, the activity increase over dofetilide control, less the hit threshold is -1%.
For `CC(C)CN1C(=O)/C(=C/c2cccs2)NC1=S`, the activity increase over dofetilide control, less the hit threshold is 85% (active).
On to `CC(C)NC(=S)NNc1nc2ccccc2s1`, for which the activity increase over dofetilide control, less the hit threshold was -9%.
The figure for `COC(=O)C1=NN(C(=O)c2ccc(C)cc2)C(O)(c2ccc(Cl)cc2)C1` (stereo not drawn) is 92% (active).
As to `O=C(O)c1ccc(CNC(=O)C23CC4CC(CC(C4)C2)C3)cc1`, the activity increase over dofetilide control, less the hit threshold is -3%.
To `COc1cccc2cc(-c3nc4ccccc4[nH]3)c(=O)oc12` belongs -24%; to `COc1ccc(CN(C)C(=O)c2cccc(NS(=O)(=O)c3ccccc3)c2)cc1F`, -26%.
To `O=C(NCc1ccco1)c1ccc(OCC2CCCO2)cc1` (stereo not drawn) belongs -22%; to `Cc1cc(C)c(-c2cc(NC(=O)COC(=O)c3ccc(NC(=O)CC#N)cc3)n(-c3ccccc3)n2)cc1C`, -15%; to `CC(C)CC1C(C#N)=C(N)Oc2n[nH]c(-c3cccs3)c21` (stereo not drawn), -16%.
Regarding `CCOC(=O)c1cnc(-n2nc(C)cc2C)nc1NNc1nc(-c2ccccc2)cc(-c2ccccc2)n1`, the activity increase over dofetilide control, less the hit threshold is -12%.
On to `O=c1cc(-c2c(F)c(F)c(F)c(F)c2F)oc2ccccc12`, for which the activity increase over dofetilide control, less the hit threshold was 2% (active).
Turning to `COc1cccc(/C=N/n2c(SC)nnc2-c2ccccc2)c1O`, the activity increase over dofetilide control, less the hit threshold is -2%.
As to `Cc1[nH]c(=S)sc1Cc1ccc(Cl)c(Cl)c1`, the activity increase over dofetilide control, less the hit threshold was -12%.
On to `O=C(CN1C(=O)S/C(=C\c2cc(Cl)c(O)c(Cl)c2)C1=O)Nc1ccccc1`, for which the activity increase over dofetilide control, less the hit threshold was -21%.
For `O=[N+]([O-])c1ccc(O)c2ncccc12`, the activity increase over dofetilide control, less the hit threshold is -8%.
To `CNC(=O)CSc1nnc(-c2ccco2)n1-c1ccccc1` belongs -14%; to `COc1cccc(/C=N/NC(=O)CSc2ccccc2C)c1O`, -5%; to `OCCN1CCN(c2ncnc3c2sc2nc(N4CCOCC4)c4c(c23)CCC4)CC1`, -27%.
Consider `Nc1ccc2oc(-c3ccccc3Cl)cc(=O)c2c1O`, for which the activity increase over dofetilide control, less the hit threshold is -3%.
In the case of `COc1cc2c(cc1OC)CN(C(=O)c1sccc1C)CC2`, the activity increase over dofetilide control, less the hit threshold was -13%.
As to `Cc1cccc(NC(=S)NC(=O)c2ccco2)c1C`, the activity increase over dofetilide control, less the hit threshold is 52% (active).
For the molecule `COc1cc(C(=O)NCCNc2nc3cc(C)ccc3cc2C#N)cc(OC)c1OC`, the activity increase over dofetilide control, less the hit threshold was -2%.
On to `Cc1ccc2nc(SCC(=O)N3CCCCCC3)nc(=O)n2c1`, for which the activity increase over dofetilide control, less the hit threshold is -20%.
In the case of `Oc1ccc2[nH]cnc2c1CN1CCCCC1`, the activity increase over dofetilide control, less the hit threshold is -18%.
The figure for `CCCCSc1nnc(CCC)n1N` is -21%; for `CCCOC(=O)CN1C(=O)c2ccc(C(=O)OCCC)cc2C1=O` it is -8%; for `COc1ccccc1C(=O)NNC(=O)C(=O)Nc1ccc(C)cc1` it is 77% (active).
The figure for `NC(=O)C1CCN(C(=O)c2cc3c(s2)CCCC3)CC1` is 9% (active).
To `CCc1ccc(C(=O)NNC(=O)c2ccc(=O)n(C)n2)cc1` belongs -5%; to `O=C(NC(=S)NCc1ccccc1)c1cccs1`, 23% (active).

(Values after PubChem BioAssay AID1835 (Johns Hopkins Ion Channel Center, 2009).)
